# Experimental data reported in PubChem BioAssay (NCATS).
# Records with an inconclusive call do not appear. Calls of active or inactive are those of the source. Unless noted, the call rests on the fitted dose curve; in most records, active means well fitted curve in the direction sought with a large enough effect; inconclusive means small, poorly fitted or top-dose-only effect, or another doubt; inactive means no such curve, though single readings can be large; an effect the other way counts as inactive or inconclusive.
# Columns and labels:
# [1] = qHTS drug screen for cell cycle checkpoint inhibitors in PARPi-resistant BRCA-mutant ovarian cancer cell lines. (AID 1963452; calls by dose curve; further: potency means the concentration at half of the fitted maximal effect); conditions: PEO1/OlaR viability, CellTiter-Glo luminescence, 96 h; for Z-AUC: stronger effect = lower value
# Summary of the method: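 PEO1, PEO4 and PEO1/OlaR ovarian cancer cells, 600 per well, exposed 96 h at 37C to a dilution series. Viability read by CellTiter-Glo luminescence, normalized to DMSO and empty wells; activity summarized as Z-AUC.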
# [2] = qHTS profiling for inhibitors of Plasmodium falciparum proliferation (AID 504749); further: potency means the concentration at half of the fitted maximal effect;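 on activity, negative = inhibition: 0% = DMSO vehicle and full inhibition = artemisinin control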; on all read-outs here: nearly all actives have a fitted effect of over 60% in size; conditions: P. falciparum in erythrocytes, SYBR Green DNA, 72 h; for activity, negative = inhibition: at 28.7 µM (top of the series)
# Summary of the method: (§1)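 Three-day growth assay of blood-stage parasites in erythrocytes (0.3% parasitemia, 2.5% hematocrit) at 37 C, 5% CO2, quantified by SYBR Green DNA staining after overnight detergent lysis.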
# 3D7 = experiment: as above; conditions: P. falciparum in erythrocytes, SYBR Green DNA, 72 h; series mostly up to 28.7 µM
# Summary of the method: as §1
# 7G8 = experiment: as above; conditions: P. falciparum in erythrocytes, SYBR Green DNA, 72 h; series mostly up to 28.7 µM
# Summary of the method: as §1
# AA1029 = experiment: as above; conditions: P. falciparum in erythrocytes, SYBR Green DNA, 72 h; series mostly up to 28.7 µM
# Summary of the method: as §1
# [3] = qHTS Counterscreen for compound interference against the NCATS DSHEA and TCM libraries (AID 1919978); conditions: firefly luciferase detection reagent interference, luminescence;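 further: compounds preincubated with 1 µM D-luciferin or buffer before detection reagent; % of control where 0% means no effect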
# Summary of the method: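 With 1 uM D-luciferin or phosphate buffer only, compounds at final 19.5 nM–39.8 uM were incubated for 15 min at room temperature. Luciferase detection reagent was then added, and luminescence was measured after a further 30 min at room temperature.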
# [4] = Dual reporter qHTS for agonist of Pregnane X Receptor (hPXR) against the NCATS DSHEA and TCM libraries: Fluorescence readout (AID 1920058); conditions: PXR dual reporter cells; series mostly up to 40 µM; further: 0% is about no effect
# Summary of the method: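 Measures viability of the PXR reporter HepG2 line by protease-substrate fluorescence (405/540 nm), taken 1 h after CellTiter-Fluor addition. Substances are tested as concentration series over a ~24 h exposure, with rifampicin as agonist control.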
# [5] = molecular target: Nuclear receptor subfamily 1 group I member 2 (Homo sapiens) (UniProt O75469); experiment: Dual reporter qHTS for agonist of Pregnane X Receptor (hPXR) against the NCATS DSHEA and TCM libraries: Luminescence readout (AID 1920059); conditions: hPXR dual reporter cells, luciferase luminescence agonist; series mostly up to 40 µM; further: 0% is about no effect
# Summary of the method: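 Luminescent PXR reporter read (ONE-Glo) after a CellTiter-Fluor viability read, following 24 h, 37C treatment of HepG2 cells stably carrying hPXR-Luc.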
# [6] = molecular target: Nuclear receptor subfamily 1 group I member 2 (Homo sapiens) (UniProt O75469); experiment: Dual reporter qHTS for antagonist of Pregnane X Receptor (hPXR) against the NCATS DSHEA and TCM libraries: Luminescence Readout (AID 1920060); conditions: hPXR dual reporter cells, luciferase luminescence, antagonist mode; series mostly up to 40 µM;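 further: HepG2 cells carrying hPXR luciferase reporter stimulated with rifampicin at 2 µM; 0% is about no effect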
# Summary of the method: (§2)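 hPXR-Luc HepG2 cells exposed 24 h at 37 C to compounds with 2 uM rifampicin in antagonist mode; luciferase luminescence measured by ONE-Glo, with CellTiter-Fluor viability read beforehand.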
# [7] = Dual reporter qHTS for antagonist of Pregnane X Receptor (hPXR) against the NCATS DSHEA and TCM libraries: Fluorescence Readout (AID 1920061); conditions: PXR dual reporter cells, antagonist mode; series mostly up to 40 µM; further: 0% is about no effect
# Summary of the method: as §2
# [8] = measured here: PEO1 parental Z-AUC
# Sequence of Nuclear receptor subfamily 1 group I member 2 (Homo sapiens) (O75469 whole entry, looked up): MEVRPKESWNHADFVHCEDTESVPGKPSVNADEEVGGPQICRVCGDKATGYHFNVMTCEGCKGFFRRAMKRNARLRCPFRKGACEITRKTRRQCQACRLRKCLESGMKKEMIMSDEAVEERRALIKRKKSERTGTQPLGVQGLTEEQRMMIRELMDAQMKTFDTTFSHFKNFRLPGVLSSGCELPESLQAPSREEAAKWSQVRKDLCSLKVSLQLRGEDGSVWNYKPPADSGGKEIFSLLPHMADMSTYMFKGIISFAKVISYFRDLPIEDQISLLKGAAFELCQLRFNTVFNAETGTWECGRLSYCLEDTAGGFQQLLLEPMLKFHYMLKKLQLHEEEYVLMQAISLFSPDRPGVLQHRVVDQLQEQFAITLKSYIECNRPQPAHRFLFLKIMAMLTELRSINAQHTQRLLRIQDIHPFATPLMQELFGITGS
compound,measurement,setting,value
CC[C@H]1CN2CCc3cc(OC)c(OC)cc3[C@@H]2C[C@@H]1C[C@H]1NCCc2cc(OC)c(OC)cc21,Z-AUC,[1],-0.485 (inactive)
same,Z-AUC,[1]; [8],-0.835
same,Z-AUC,[1]; measured here: PEO4 Z-AUC,-0.876
CC(=O)O[C@@]12CO[C@@H]1C[C@H](O)[C@@]1(C)C(=O)[C@H](O)C3=C(C)[C@@H](OC(=O)[C@H](O)[C@@H](NC(=O)OC(C)(C)C)c4ccccc4)C[C@@](O)([C@@H](OC(=O)c4ccccc4)[C@H]21)C3(C)C,Potency,[1],0.0087 µM (active)
same,Z-AUC,[1]; [8],-2.65
same,Z-AUC,[1]; measured here: PEO4 Z-AUC,-3.1
CCOc1nc2cccc(C(=O)O)c2n1Cc1ccc(-c2ccccc2-c2nn[nH]n2)cc1,"activity, negative = inhibition",[2]; parasite line A,-6.01% (inactive)
same,"activity, negative = inhibition",[2]; parasite line B,-13.6% (inactive)
same,Potency,3D7,inactive
same,Potency,7G8,8.91 µM (active)
CCCCN(CCCC)CC(O)c1cc(Cl)cc2c1-c1ccc(Cl)cc1/C2=C/c1ccc(Cl)cc1 (stereo not drawn),Z-AUC,[1],-0.171 (inactive)
same,Z-AUC,[1]; [8],-0.362
same,Z-AUC,[1]; measured here: PEO4 Z-AUC,-0.228
same,Potency,[2]; parasite line A,0.0251 µM (active)
same,Potency,[2]; parasite line B,0.0071 µM (active)
same,Potency,3D7,0.0158 µM (active)
same,Potency,7G8,0.0028 µM (active)
same,Potency,AA1029,0.0141 µM (active)
NC(N)=NCCC[C@H](N)C(=O)O,max response,[3],-2.87% (inactive)
same,outcome,[4],inactive
same,outcome,[5],inactive
same,outcome,[6],inactive
same,outcome,[7],inactive
CC1=C(C/C=C(\C)CCC[C@H](C)CCC[C@H](C)CCCC(C)C)C(=O)c2ccccc2C1=O,max response,[3],-2.28% (inactive)
same,outcome,[4],inactive
same,outcome,[6],inactive
same,outcome,[7],inactive
CC1=C(/C=C/C(C)=C/C=C/C(C)=C/C(=O)O)C(C)(C)CCC1,Z-AUC,[1],-0.215 (inactive)
same,Z-AUC,[1]; [8],0.0467
same,Z-AUC,[1]; measured here: PEO4 Z-AUC,0.421
same,"activity, negative = inhibition",[2]; parasite line A,11.8% (inactive)
same,"activity, negative = inhibition",[2]; parasite line B,-26.7% (inactive)
same,Potency,3D7,inactive
same,Potency,7G8,inactive
same,Potency,AA1029,inactive
NC1CCN(c2cccc(Cl)n2)CC1,"activity, negative = inhibition",[2]; parasite line A,13.3% (inactive)
same,"activity, negative = inhibition",[2]; parasite line B,5.51% (inactive)
same,Potency,3D7,inactive
